In PubChem BioAssay AID977624 (Broad Institute, 2014):
Screen size: about 1,800 compounds; fewer than 10 were called active. Another 44% or so got no clear call; they are omitted.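 Rule for the calls: active = compound lowering the normal-ribosome reporter at least twice as much as the humanized-ribosome reporter, growth loss under a set limit; inconclusive = no clear call, values can overlap the other calls; inactive = the rest.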 The list is a sample of the results.

Assay: wild-type E. coli growth inhibition versus h34 humanized strain – h34 mutant RFP, wild-type GFP, cherry-pick, dose response (AID 977624)
Conditions: fluorescence, 24 h; series mostly up to 50 µM; activity change, negative = inhibition: at the top concentration

Activity change, negative = inhibition, inactive:
CCc1nc2ccccc2n1CCc1ccccc1 -4.63, CCc1cc(C(=O)N2CCCC(C(=O)c3cccc4ccccc34)C2)n(C)n1 (configuration not stated) 0.908, C=C(C)Cn1c(=O)c2c(nc3n2CCCN3Cc2ccccc2)n(C)c1=O 9.19, O=C(O)CCN(Cc1ccccc1)S(=O)(=O)c1ccccc1Cl 14.4, NC(=O)CSc1nc2cc([N+](=O)[O-])ccc2n1-c1cccc(C(F)(F)F)c1 11.7, CCC(C(=O)NCCc1ccc(C)cc1)n1nc(C)c2c(C)n(-c3ccccc3)nc2c1=O (configuration not stated) -1.52, CCOc1ccccc1OCCCC(=O)N1CCN(S(=O)(=O)c2cc(F)ccc2F)CC1 -10.4, CN(Cc1ccc(F)cc1)C(=O)CN1CCN(S(=O)(=O)c2ccc3c(c2)OCCCO3)CC1 2.79, Cc1cccc(-c2nsc(SCC(=O)NCC3CCCO3)n2)c1 (configuration not stated) 13.9, Cc1cc(C)n2nc(C(=O)Nc3cccc(S(=O)(=O)N(C)c4ccccc4)c3)nc2n1 -1.19, CC(=O)c1ccc(N2CCN(C(=O)C3CCN(S(=O)(=O)c4ccc5c(c4)CC(C)N5C(C)=O)CC3)CC2)cc1 (configuration not stated) -7.8, Cc1cc(C)c(NC(=O)C(C)c2cccc(C(=O)c3ccccc3)c2)c(C)c1 (configuration not stated) -10.5, COCC#Cc1ccc2c(c1)O[C@H](CN(C)C(=O)c1ccccc1)[C@@H](C)CN([C@H](C)CO)S2(=O)=O 4.68, C=CCn1c(SCc2n[nH]c(=S)n2-c2ccccc2)nnc1-c1ccccc1 -5.43, CC(=O)c1ccccc1OCCOCCOCCOc1ccccc1C(C)=O 7.68, Brc1ccccc1CN1CCC(Cc2ccccc2)CC1 -3.84, CCn1cc(CCC(=O)NCCc2ccccc2)c2ccccc21 -11.8, COc1ccccc1N(C)S(=O)(=O)c1ccc(Cl)c(C(=O)NC2=NCCS2)c1 -3.78, O=C(COC(=O)CNC(=O)c1ccc(F)cc1)Nc1cccc(S(=O)(=O)N2CCCC2)c1 13.5, COC(=O)c1ccc2nc(-c3cccc(Br)c3)c(Cc3ccsc3)n2c1 4.56, COc1cccc(C(=O)C2CCCN(C/C=C/c3ccccc3OC)C2)c1 (configuration not stated) 5.82, O=C(NCc1ccccc1)c1cc(S(=O)(=O)N2CCCCC2)ccc1N1CCOCC1 -1.63, CC(=O)c1c(N2CCOCC2)nc2ccc(Cl)cc2c1-c1ccccc1 11.3, O=C(NCc1nnnn1-c1ccc(Cl)cc1)c1ccc([N+](=O)[O-])o1 -13.2, O=C(CCC(=O)N1CCN(c2ccc(F)cc2)CC1)N1CCN(c2ccc(F)cc2)CC1 -3.59, COc1cccc(-c2ccc(SCc3ccccn3)nn2)c1 1.75, CCC(C(=O)NC1CCCC1)n1c(-c2ccnc3ccccc23)nc2ccccc21 (configuration not stated) -2.18
